Screening data deposited in PubChem by several laboratories.
A selection: hits, their analogues and other compounds. The true share with any hit is near 4.2%.
S1P4 antagonist – human S1P4 receptor antagonism | S1P4-expressing cells, antagonist mode, reporter read-out | inhibition, % at 4.98 µM | 220,000 compounds, 0.26% hits | AID 1510; in the data active means inhibition above about 29%
Target sequence (O95977 whole entry, looked up): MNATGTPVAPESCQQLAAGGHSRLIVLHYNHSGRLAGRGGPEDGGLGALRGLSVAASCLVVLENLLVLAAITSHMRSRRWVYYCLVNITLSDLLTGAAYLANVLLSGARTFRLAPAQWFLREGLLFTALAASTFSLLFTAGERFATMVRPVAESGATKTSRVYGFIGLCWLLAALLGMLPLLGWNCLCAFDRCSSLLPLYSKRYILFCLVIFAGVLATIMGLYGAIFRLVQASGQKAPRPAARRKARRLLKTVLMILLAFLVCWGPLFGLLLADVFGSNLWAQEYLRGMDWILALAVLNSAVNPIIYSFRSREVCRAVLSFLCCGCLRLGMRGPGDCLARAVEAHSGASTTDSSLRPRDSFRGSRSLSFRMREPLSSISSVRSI
Hsp70 activator – transcriptional activators of Hsp70 | HeLa Hsp70 promoter luciferase reporter, luminescence; scaled: vehicle 0, proteasome-inhibitor control 100% | activation, % at 10 µM | 200,000 compounds, 0.04% hits;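 active means activation above the mean across all tested compounds plus 3 SD, cutoff set per campaign, cut at about 5.5% in these data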
S1P4 ag – agonists of human S1P4 receptor | S1P4-expressing cell line, agonist reporter assay | activation, % at 4.98 µM | 220,000 compounds, 0.35% hits; in the data active means activation above about 11%
CHOP inh – blocks CHOP induction under ER stress; CHO-K1 CHOP-promoter luciferase, tunicamycin-induced, 15-18 h; inhibition, % at 10 µM; 220,000 compounds, 3.8% hits;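 active means compounds that reduced the stress-induced luciferase reporter signal by more than about 70% of percent inhibition, limit read from the data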
CHOP inh conf – confirmation of CHOP induction inhibitors. shares compounds with CHOP inh. CHO-CHOP promoter luciferase reporter, tunicamycin-induced, luminescence. inhibition, % at 10 µM. 2,100 compounds, 45% hits;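 active means mean of three repeat readings of reporter signal inhibition above a set limit, cut at about 70% in these data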
Numbers stand for hits; i = inactive; nt = not tested or not shown.

SMILES	S1P4 antagonist	Hsp70 activator	S1P4 ag	CHOP inh	CHOP inh conf
COc1cc(/C=C(/C(=O)c2cccs2)c2nc3ccccc3[nH]2)ccc1O	i	i	i	i	nt
O=C(C1CC1)N1CCC(c2nc(-c3ccc(S(=O)(=O)N4CCCC4)cc3)no2)CC1	i	i	i	i	nt
COc1ccc(Cc2nc3ccccc3n2CC(=O)N/N=C/c2ccc(O)cc2)cc1OC	i	i	i	i	nt
COc1cc(-c2noc(CCC(N)=O)n2)cc(OC)c1OC	i	i	i	i	nt
Cc1cccc2c1N(CCOc1ccc(C(C)(C)C)cc1)C(=O)C2=O	i	i	i	99.8	i
COc1ccc(O)c(CNc2ccccc2F)c1	i	i	i	i	nt
Nc1cccc(Nc2nc(OC(C(F)(F)F)C(F)(F)F)nc(OC(C(F)(F)F)C(F)(F)F)n2)c1	i	i	i	100.0	117.1
Cn1c(-c2ccccc2)cnc1SCC(N)=O	i	i	i	i	nt
COc1ccccc1NC(=O)c1c(Nc2ccccc2C)sc(C(=O)Nc2cccc(Cl)c2)c1N	i	i	i	100.0	131.0
Cc1ccc(O)c(-c2cc(-c3cccc(F)c3)n[nH]2)c1	i	i	i	102.3	i
O=C(Cn1ncc(Cl)c(Cl)c1=O)NCC1CCCCC1	i	i	i	108.3	i
Cc1nc(SCC(=O)Nc2ccc(F)cc2)c(C#N)c(C)c1CC(=O)c1ccc(Br)cc1	i	i	i	103.0	96.8
S=C(Nc1ccccc1)Nc1cc(Cl)ccc1Oc1ccccc1	i	i	i	101.8	i
O=C(COC(=O)C12CC3CC(CC(C3)C1)C2)Nc1ncc(Cl)cc1Cl	i	i	i	i	nt
O=C(CSc1nc2ncc(Cl)cc2[nH]1)c1ccc2c(c1)OCO2	i	nt	i	i	nt
Cc1nnc(SC(C)C(=O)Nc2ccc(S(=O)(=O)N3CCCCC3)cc2)s1 (stereo unspecified)	i	i	i	100.1	i
Cc1cc(-c2ccccc2)n(-c2cc(N/N=C/c3ccccc3O)ncn2)n1	i	i	i	101.6	i
CCc1ccc(S(=O)(=O)/N=C2/C=C(Sc3ncn[nH]3)C(=O)c3ccccc32)cc1	i	i	i	108.1	i
CCOc1ccc(-n2c(SCC(=O)Nc3ccc(Br)cc3)nc3n[nH]c(C)c3c2=N)cc1	i	i	i	103.4	107.6
CCCC(=O)Nc1ccc2oc(=O)ccc2c1	i	i	i	i	nt
Cc1ccc(S(=O)(=O)/N=c2\sccn2C)cc1	i	i	i	i	nt
NC(=O)N/N=C\c1cc(Br)ccc1O	i	i	i	i	nt
O=c1cc(NCc2ccccc2)nc2ccccn12	i	i	i	i	nt
c1ccc(CN2CCC(Nc3nc(-c4ccccc4)nc4ccccc34)CC2)cc1	i	i	i	102.3	i
CCc1nc2c(c(=O)c3ccccc3n2C)c(=O)n1C1CCCCCC1	i	i	i	i	nt
SMILES	S1P4 antagonist	Hsp70 activator	S1P4 ag	CHOP inh	CHOP inh conf
CSc1ccccc1NC(=O)c1cc(-c2cccs2)on1	i	i	i	i	nt
Cc1cc(N2C(=O)C=CC2=O)c([N+](=O)[O-])cc1C	i	i	i	108	i
Cc1ccc(-n2c(C)nc3c(cnn3-c3ccc(F)cc3)c2=O)cc1	i	i	i	i	nt
Cc1ccc(-c2nnc(-c3ccc(NC(=O)Cc4cccs4)cc3)o2)cc1	i	i	i	105	102
COc1ccc(-c2cc(C(F)F)n3ncc(C(=O)N4CCCCC4)c3n2)cc1	i	i	i	i	nt
CC(=O)NS(=O)(=O)c1ccc(NC(=O)c2cccc(S(=O)(=O)N3CCc4ccccc43)c2)cc1	i	i	i	i	nt
CS(=O)c1nc(-c2ccc(Br)cc2)cc(-c2ccccc2)c1C#N (stereo unspecified)	i	i	i	nt	i
O=C(Nc1ccc(F)cc1)c1ccccc1Oc1ccc(C(F)(F)F)cc1[N+](=O)[O-]	i	i	i	106.1	i
O=C(COc1ccccc1)Nc1sc2c(c1C(=O)NCc1cccnc1)CCCC2	i	i	i	97.7	i
O=C(c1ccc(COc2ccc3ccccc3c2)o1)N1N=C(C(F)F)CC1(O)C(F)F (stereo unspecified)	i	i	i	111	i
CCOC(=O)/C=C1\NC2(CCCCC2)Cc2cc(OC)c(OC)cc21	i	i	i	nt	nt
Clc1ccc(OCCn2cnc3ccccc32)cc1	i	i	i	i	nt
CCCCS(=O)CC(COc1ccc(Cl)cc1)OC(=O)c1ccccc1 (stereo unspecified)	i	i	i	104	i
CCOC(=O)N/N=C/c1c(C)nn(-c2ccccc2Cl)c1Cl	i	i	i	i	nt
O=[N+]([O-])c1cccc(/C=N/Nc2nc(NCc3ccccc3)nc(N3CCOCC3)n2)c1	i	i	i	104	i
Cc1ccc(-c2cc(-c3ccccc3C)[nH]n2)c(O)c1	i	i	i	102.4	i
COC(=O)c1c(-c2cccc(C)c2)csc1NC(=O)C1CCCO1 (stereo unspecified)	i	i	i	i	nt
Cc1n[nH]c(=S)n1/N=C/c1ccccc1OCc1ccc(Cl)cc1Cl	i	i	i	101.6	i
O=C(N/N=C/C=C\c1ccccc1[N+](=O)[O-])c1cc(-c2ccc3ccccc3c2)n[nH]1	i	i	i	106.2	i
O=C(NNC(=S)NCc1ccc(Cl)cc1)c1ccc(Br)o1	i	i	i	i	nt
CCN(CC)S(=O)(=O)c1ccc(-c2nnc(SCC(=O)Nc3ccc(OC)c(OC)c3)o2)cc1	i	i	i	i	nt
Oc1ccc(/C=N/Nc2nc(N3CCCCCC3)nc(N3CCCCCC3)n2)c(O)c1	i	i	i	103.4	97.8
C=CCc1cccc(CNc2nc3ccccc3n2C(C)C)c1O	i	i	i	108	i
CCC(C)c1cc(S(=O)(=O)N2CCOCC2)ccc1OC (stereo unspecified)	i	i	i	i	nt
CCN(CC)CCOc1ncnc2c1oc1ccccc12	i	i	i	i	nt
SMILES	S1P4 antagonist	Hsp70 activator	S1P4 ag	CHOP inh	CHOP inh conf
Cc1ccc(C(C)(C)C)cc1S(=O)(=O)NC(=O)c1ccccc1	i	i	i	i	nt
CCOC(=O)c1c(C)[nH]c(C(=O)CSc2nc3ccccc3o2)c1C	i	i	i	i	nt
Cc1cc(C)cc(OCc2ccc(C(=O)N3N=C(C(F)F)CC3(O)C(F)F)o2)c1 (stereo unspecified)	i	i	i	102	i
COc1ccc(C(=O)COC(=O)CNC(=O)c2cc(OC)cc(OC)c2)cc1	i	i	i	i	nt
CSc1ccc(Cl)c(C(=O)OCC(=O)NC2CC2)c1	i	i	i	i	nt
Cc1ccc(NCc2n[nH]c(=S)n2Cc2ccccc2)cc1Cl	i	i	i	100	i
CC(C)(C)C(=O)c1no[n+]([O-])c1/C(=N/O)C(C)(C)C	i	i	i	108	78
CCOC(=O)C(=Cc1ccc(F)cc1)C(=O)OCC	i	i	i	i	nt
C=C(C)C(=O)OC1(C(F)(F)F)Oc2cc(C)ccc2NC1=O (stereo unspecified)	i	i	i	108.8	116.3
Cc1ccc(C(=O)CSc2nc3ccccc3o2)cc1	i	i	i	i	nt
CCN(CC)CCc1c(C)[nH]c(C(=O)OCc2ccccc2)c1C	i	i	i	i	nt
COc1ccc(-c2[nH]ncc2/C=C(/C#N)C(=O)NC2CCCCCC2)cc1	i	i	i	99	82
CCCC[C@@H]1C[C@H]1[C@@H](NC(=O)c1ccco1)c1ccc(Cl)cc1	i	i	i	i	nt
CC(C)(C)OC(=O)CNC(=O)c1[nH]cnc1C(=O)Nc1ccc(Cl)cc1	nt	nt	nt	100.2	76.6
Cc1cccc(C(=O)NNC(=O)c2cc3cc4ccccc4nc3s2)c1	i	i	i	103	i
